# Results filed as inconclusive are left out. Where a call stands in place of a potency, no number is given. A number with no mark means an inactive call. The source made the active and inactive calls. Calls follow the shape of the dose curve; as a rule, active = well fitted cell-killing curve with a large enough effect; inconclusive = small, poorly fitted or top-dose-only effect, or effect the other way; inactive = flat fitted curve, though single readings scatter.
# Tests used:
# Assay in all cases: Primary qHTS to identify gynecologic anti-cancer compounds using libraries of approved drugs and bioactive compounds (AID 1345084); also: nearly all actives have a fitted effect of over 55% in size
# C33A = conditions: Gynecologic cancer cell panel viability, ATPlite luminescence, 48 h; series mostly up to 57.5 µM
# Method in brief: (§1)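 Luminescence from the ATPlite ATP-monitoring reagent indicates viable cell number; lower signal means cytotoxicity. Cells received compound 16 h after seeding and were exposed for 48 h across five concentrations.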
# CAOV3 = conditions: Gynecologic cancer cell panel viability, ATPlite luminescence, 48 h; series mostly up to 57.5 µM
# Method in brief: as §1
# CASKI = conditions: Gynecologic cancer cell panel viability, ATPlite luminescence, 48 h; series mostly up to 57.5 µM
# Method in brief: as §1
# HeLa = conditions: Gynecologic cancer cell panel viability, ATPlite luminescence, 48 h; series mostly up to 57.5 µM
# Method in brief: as §1
# Hek293T = conditions: Gynecologic cancer cell panel viability, ATPlite luminescence, 48 h, control line for the selectivity index; series mostly up to 57.5 µM
# Method in brief: as §1
# JEG-3 = conditions: Gynecologic cancer cell panel viability, ATPlite luminescence, 48 h; series mostly up to 57.5 µM
# Method in brief: as §1
# OV90 = conditions: Gynecologic cancer cell panel viability, ATPlite luminescence, 48 h; series mostly up to 57.5 µM
# Method in brief: as §1
# SKOV3 = conditions: Gynecologic cancer cell panel viability, ATPlite luminescence, 48 h; series mostly up to 57.5 µM
# Method in brief: as §1
# Tov-21-G = conditions: Gynecologic cancer cell panel viability, ATPlite luminescence, 48 h; series mostly up to 57.5 µM
# Method in brief: as §1
# Tov112D = conditions: Gynecologic cancer cell panel viability, ATPlite luminescence, 48 h; series mostly up to 57.5 µM
# Method in brief: as §1
# PA-1 = conditions: Gynecologic cancer cell panel viability, ATPlite luminescence, 48 h; series mostly up to 57.5 µM
# Method in brief: as §1
# Es-2 = conditions: Gynecologic cancer cell panel viability, ATPlite luminescence, 48 h; series mostly up to 57.5 µM
# Method in brief: as §1
# Potency is read from the fitted curve at half-maximal effect.
compound,measurement,setting,value
C[C@@H]1O[C@@H](O[C@H]2[C@H](OC(=O)[C@]34CCC(C)(C)C[C@H]3C3=CCC5[C@@]6(C)C[C@H](O)[C@H](O[C@@H]7O[C@H](C(=O)O)[C@@H](O)[C@H](O)[C@H]7O)[C@@](C)(CO)C6[C@H](O)C[C@@]5(C)[C@]3(C)C[C@H]4O)O[C@@H](CO)[C@@H]2O)[C@H](O)[C@H](O)[C@H]1O[C@@H]1OC[C@@H](O)[C@H](O[C@H]2OC[C@](O)(CO)[C@H]2O)[C@H]1O (some centres not stated),"activity change, negative = cytotoxicity",C33A,-18.2% [at 6.55 µM]
same,"activity change, negative = cytotoxicity",CAOV3,-15.4% [at 6.55 µM]
same,"activity change, negative = cytotoxicity",CASKI,-0.268% [at 6.55 µM]
same,"activity change, negative = cytotoxicity",HeLa,-1.36% [at 6.55 µM]
same,"activity change, negative = cytotoxicity",Hek293T,-4.09% [at 6.55 µM]
same,"activity change, negative = cytotoxicity",JEG-3,-17.4% [at 6.55 µM]
same,"activity change, negative = cytotoxicity",OV90,-4.96% [at 6.55 µM]
same,"activity change, negative = cytotoxicity",SKOV3,-5.43% [at 6.55 µM]
same,"activity change, negative = cytotoxicity",Tov-21-G,-13.8% [at 6.55 µM]
same,"activity change, negative = cytotoxicity",Tov112D,-1.13% [at 6.55 µM]
CNc1nc(NCc2ccc(NS(C)(=O)=O)cc2Cl)cc(-c2ccccn2)n1,Potency,C33A,inactive
same,Potency,CAOV3,inactive
same,Potency,CASKI,inactive
same,Potency,HeLa,inactive
same,Potency,JEG-3,inactive
same,Potency,PA-1,inactive
same,Potency,Tov-21-G,inactive
C=C1C(=O)O[C@@H]2[C@H]3C(C)=CC(=O)C3=C(C)[C@@H](OC(=O)/C(C)=C\C)[C@H](O)[C@@H]12,Potency,C33A,inactive
same,Potency,CAOV3,inactive
same,Potency,CASKI,inactive
same,Potency,HeLa,inactive
same,Potency,JEG-3,inactive
same,Potency,OV90,inactive
same,Potency,SKOV3,inactive
same,Potency,Tov112D,inactive
Cc1cc2c(F)c(Oc3ncnn4cc(OCC(C)OC(=O)C(C)N)c(C)c34)ccc2[nH]1 (configuration not stated),Potency,C33A,inactive
same,Potency,CAOV3,inactive
same,Potency,CASKI,inactive
same,Potency,Es-2,inactive
same,Potency,OV90,inactive
same,Potency,PA-1,inactive
same,Potency,SKOV3,inactive
same,Potency,Tov-21-G,inactive
CCc1cnc(N2CCC(c3nc(COc4ccc(-n5cnnn5)cc4)cs3)CC2)nc1,Potency,C33A,inactive
same,Potency,CAOV3,inactive
same,Potency,CASKI,inactive
same,Potency,HeLa,inactive
same,Potency,JEG-3,inactive
same,Potency,OV90,inactive
same,Potency,PA-1,inactive
same,Potency,Tov-21-G,inactive
same,Potency,Tov112D,inactive
C=C(C)Cn1c(SCC(=O)c2cccs2)nc2sc3c(c2c1=O)CCCC3,Potency,C33A,inactive
same,Potency,CAOV3,inactive
same,Potency,CASKI,inactive
same,Potency,Es-2,inactive
same,Potency,OV90,inactive
same,Potency,SKOV3,inactive
same,Potency,Tov112D,inactive
COc1ccc([C@H]2OC[C@H]3O[C@@H](O[C@H]4[C@@H]2NC[C@@H]4O)[C@H](O)[C@H]3O)cc1,Potency,C33A,7.08 µM (active)
same,Potency,CAOV3,2.82 µM (active)
same,Potency,CASKI,5.01 µM (active)
same,Potency,Es-2,4.47 µM (active)
same,Potency,Hek293T,3.16 µM (active)
same,Potency,JEG-3,5.01 µM (active)
same,Potency,PA-1,5.01 µM (active)
same,Potency,SKOV3,3.98 µM (active)
same,Potency,Tov-21-G,2.82 µM (active)
same,Potency,Tov112D,5.62 µM (active)
O=C(Nc1nc2ccc([N+](=O)[O-])cc2s1)C1CCCCC1,Potency,C33A,inactive
same,Potency,CAOV3,inactive
same,Potency,CASKI,inactive
same,Potency,HeLa,inactive
same,Potency,Hek293T,inactive
same,Potency,JEG-3,inactive
same,Potency,OV90,inactive
same,Potency,PA-1,inactive
same,Potency,Tov-21-G,inactive
same,Potency,Tov112D,inactive
Nc1ncnc2c1c(-c1ccc(Cl)cc1)nn2-c1cccc(-c2cnnn2Cc2cccc(-c3ccccc3)c2)c1,Potency,C33A,inactive
same,Potency,CAOV3,inactive
same,Potency,CASKI,inactive
same,Potency,HeLa,inactive
same,Potency,Hek293T,inactive
same,Potency,JEG-3,inactive
same,Potency,OV90,inactive
same,Potency,SKOV3,inactive
same,Potency,Tov-21-G,inactive
same,Potency,Tov112D,inactive
COC1=CC(=O)C[C@@H](C)[C@@]12Oc1c(Cl)c(OC)cc(OC)c1C2=O,Potency,C33A,inactive
same,Potency,CAOV3,inactive
same,Potency,Es-2,inactive
same,Potency,OV90,inactive
same,Potency,Tov112D,0.1 µM (active)
C=C[C@@]1(C)CCC2C(=CCC3[C@]2(C)CCC[C@@]3(C)C(=O)O)C1 (some centres not stated),Potency,C33A,inactive
same,Potency,CAOV3,inactive
same,Potency,Es-2,inactive
same,Potency,HeLa,inactive
same,Potency,Hek293T,inactive
same,Potency,JEG-3,inactive
same,Potency,OV90,inactive
same,Potency,SKOV3,inactive
same,Potency,Tov-21-G,inactive
C[C@H](Oc1cc(-n2cnc3ccc(CN4CCN(C)CC4)cc32)sc1C(N)=O)c1ccccc1C(F)(F)F,Potency,C33A,15.8 µM (active)
same,Potency,CAOV3,inactive
same,Potency,Es-2,11.2 µM (active)
same,Potency,HeLa,5.01 µM (active)
same,Potency,JEG-3,3.16 µM (active)
same,Potency,OV90,inactive
same,Potency,PA-1,11.2 µM (active)
same,Potency,Tov112D,7.94 µM (active)
C/C(=C\Cc1c(O)c(Cl)c(C)c(C=O)c1O)CC/C=C(\C)[C@H]1CC(=O)C(C)(C)O1,Potency,C33A,inactive
same,Potency,CAOV3,inactive
same,Potency,CASKI,inactive
same,Potency,Hek293T,inactive
same,Potency,OV90,inactive
same,Potency,SKOV3,inactive
same,Potency,Tov112D,inactive
CC(C)c1ccc(NC(=O)c2cccs2)c(-c2nc3ccccc3[nH]c2=O)c1,Potency,C33A,inactive
same,Potency,CAOV3,inactive
same,Potency,Es-2,inactive
same,Potency,HeLa,inactive
same,Potency,Hek293T,inactive
same,Potency,JEG-3,inactive
same,Potency,OV90,inactive
same,Potency,PA-1,inactive
same,Potency,Tov-21-G,inactive
same,Potency,Tov112D,inactive
O=C(C1CCCCC1)N(CCN1CCN(c2ccccc2O)CC1)c1ccccn1,Potency,C33A,inactive
same,Potency,CAOV3,inactive
same,Potency,Es-2,inactive
same,Potency,HeLa,inactive
same,Potency,Hek293T,inactive
same,Potency,JEG-3,inactive
same,Potency,OV90,inactive
same,Potency,PA-1,inactive
same,Potency,SKOV3,inactive
same,Potency,Tov-21-G,inactive
same,Potency,Tov112D,inactive
NCC1CCN(c2nccc(-c3ccc4ccccc4c3)n2)CC1,Potency,C33A,28.2 µM (active)
same,Potency,CAOV3,28.2 µM (active)
same,Potency,Es-2,inactive
same,Potency,HeLa,14.1 µM (active)
same,Potency,JEG-3,inactive
same,Potency,OV90,inactive
same,Potency,PA-1,14.1 µM (active)
same,Potency,SKOV3,22.4 µM (active)
Nc1nc2c(ncn2C2OC3COP(=O)(O)OC3C2O)c(=O)[nH]1 (configuration not stated),Potency,C33A,inactive
same,Potency,CAOV3,inactive
same,Potency,Es-2,inactive
same,Potency,HeLa,inactive
same,Potency,Hek293T,inactive
same,Potency,JEG-3,inactive
same,Potency,PA-1,inactive
same,Potency,SKOV3,inactive
same,Potency,Tov-21-G,inactive
same,Potency,Tov112D,inactive
Cc1cc(C)c2c(c1)C(N(Cc1cc(C(F)(F)F)cc(C(F)(F)F)c1)c1nnn(C)n1)CCCN2CC1CCC(C(=O)O)CC1 (configuration not stated),Potency,C33A,inactive
same,Potency,CAOV3,inactive
same,Potency,CASKI,inactive
same,Potency,Hek293T,inactive
same,Potency,JEG-3,inactive
same,Potency,OV90,inactive
same,Potency,Tov-21-G,inactive
Cc1sc2c(c1C)C(c1ccc(Cl)cc1)=N[C@H](CC(=O)NCCCCNC(=O)COc1cccc3c1C(=O)N([C@H]1CCC(=O)NC1=O)C3=O)c1nnc(C)n1-2,Potency,C33A,inactive
same,Potency,CAOV3,inactive
same,Potency,CASKI,inactive
same,Potency,OV90,inactive
same,Potency,PA-1,1.58 µM (active)
same,Potency,SKOV3,inactive
same,Potency,Tov-21-G,1.78 µM (active)
same,Potency,Tov112D,inactive
Nc1ncnc2c1nc(Cl)n2C1OC2COP(=O)(O)OC2C1O (configuration not stated),Potency,C33A,7.94 µM (active)
same,Potency,CAOV3,5.62 µM (active)
same,Potency,Es-2,10 µM (active)
same,Potency,HeLa,11.2 µM (active)
same,Potency,Hek293T,10 µM (active)
same,Potency,JEG-3,15.8 µM (active)
same,Potency,PA-1,8.91 µM (active)
same,Potency,Tov-21-G,8.91 µM (active)
same,Potency,Tov112D,5.01 µM (active)
CC1(C)SCCN(S(=O)(=O)c2ccc(Oc3ccncc3)cc2)[C@H]1C(=O)NO,Potency,C33A,inactive
same,Potency,CAOV3,inactive
same,Potency,Es-2,inactive
same,Potency,HeLa,inactive
same,Potency,Hek293T,inactive
same,Potency,JEG-3,inactive
same,Potency,OV90,inactive
same,Potency,PA-1,inactive
same,Potency,SKOV3,inactive
same,Potency,Tov-21-G,inactive
same,Potency,Tov112D,inactive
C=CC(=O)N1CCCC(n2nc(-c3ccc(Oc4ccccc4)cc3)c3c(N)ncnc32)C1 (configuration not stated),Potency,C33A,inactive
same,Potency,CAOV3,inactive
same,Potency,Es-2,inactive
same,Potency,HeLa,inactive
same,Potency,Hek293T,inactive
same,Potency,JEG-3,inactive
same,Potency,OV90,inactive
same,Potency,Tov112D,inactive
CC(O)(C(=O)C1CC1(CO)COC1OC(CO)C(O)C(O)C1O)C1C(O)CC2C3CC=C4CC(O)CC(O)C4(C)C3C(O)CC21C (configuration not stated),Potency,C33A,0.562 µM (active)
same,Potency,CAOV3,1.78 µM (active)
same,Potency,Es-2,0.891 µM (active)
same,Potency,HeLa,1.41 µM (active)
same,Potency,Hek293T,1.41 µM (active)
same,Potency,OV90,4.47 µM (active)
same,Potency,PA-1,1.78 µM (active)
same,Potency,Tov-21-G,0.562 µM (active)
same,Potency,Tov112D,0.562 µM (active)
FC(F)(F)c1ccccc1-c1cc(C(F)(F)F)c2nc(C3=NOC4(CCCCC4)C3)[nH]c2c1,Potency,C33A,inactive
same,Potency,CAOV3,inactive
same,Potency,Es-2,inactive
same,Potency,HeLa,inactive
same,Potency,Hek293T,inactive
same,Potency,JEG-3,inactive
same,Potency,OV90,inactive
same,Potency,PA-1,inactive
same,Potency,SKOV3,inactive
same,Potency,Tov-21-G,inactive
same,Potency,Tov112D,inactive
CC(C)(O)C1Cc2c(ccc(C(=O)CCc3ccccc3)c2O)O1 (configuration not stated),Potency,C33A,11.2 µM (active)
same,Potency,CAOV3,10 µM (active)
same,Potency,HeLa,10 µM (active)
same,Potency,Hek293T,11.2 µM (active)
same,Potency,JEG-3,inactive
same,Potency,OV90,11.2 µM (active)
same,Potency,PA-1,12.6 µM (active)
same,Potency,Tov-21-G,12.6 µM (active)
same,Potency,Tov112D,10 µM (active)
COc1cc2ncnc(Nc3ccc(O)c(Br)c3)c2cc1OC,Potency,C33A,inactive
same,Potency,CAOV3,inactive
same,Potency,Es-2,inactive
same,Potency,HeLa,inactive
same,Potency,Hek293T,inactive
same,Potency,JEG-3,inactive
same,Potency,OV90,inactive
same,Potency,Tov112D,inactive

# From PubChem BioAssay (NCATS)
